The nature of experiment [1]: NCI Yeast Anticancer Drug Screen. Data for the rad50 strain (AID 155).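 Note: 0% = growth of vehicle-only cultures of the same strain.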 Particulars: S. cerevisiae rad50 strain growth inhibition, hits give high values. The method, boiled down: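 Genetically altered yeast (DNA repair pathway); compound treatment; growth inhibition vs vehicle ctrl.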
The nature of experiment [2]: NCI Yeast Anticancer Drug Screen. Data for the mec2-1 strain (AID 157). Particulars: S. cerevisiae mec2-1 strain, hits give high values. The essentials: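 Mutant yeast (mec2-1) grown with compound; growth inhibition relative to vehicle control reported.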
Experiment [3] is described as follows: NCI Yeast Anticancer Drug Screen. Data for the sgs1 mgt1 strain (AID 161).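 Note: 0% = growth of cultures given vehicle only.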 Particulars: S. cerevisiae sgs1 mgt1 strain, hits give high values. The essentials: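 Yeast cells carrying a defined DNA-repair defect were exposed to test compounds. Growth inhibition was measured relative to vehicle-treated controls.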
Experiment [4] in a line: NCI Yeast Anticancer Drug Screen. Data for the cln2 rad14 strain (AID 165).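 Note: 0% = growth equal to vehicle treated cultures.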 Particulars: S. cerevisiae cln2 rad14 strain, hits give high values. The essentials:
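Readout is yeast growth inhibition versus vehicle-treated controls, using a strain with cln2 and rad14 alterations exposed to compound.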

Experiment [5] in a line: NCI Yeast Anticancer Drug Screen. Data for the bub3 strain (AID 167). Particulars: S. cerevisiae bub3 mutant strain, hits give high values. The method, boiled down: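 Yeast carrying a defined mutation is treated with each compound, and growth is compared with that of vehicle-exposed cells to give inhibition.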
Experiment [6] in a line: NCI Yeast Anticancer Drug Screen. Data for the mlh1 rad18 strain (AID 175). Particulars: S. cerevisiae mlh1 rad18 strain growth inhibition, hits give high values. The method, boiled down:
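Genetically defined yeast (DNA repair-deficient) exposed to compounds; growth inhibition determined relative to vehicle.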

Where [7] appears, read: at 5.0 µM (retest, dose inferred, filed as 0.5).
Setting [8] is: at 50.0 µM (retest, dose inferred, filed as 5.0).

This is part of a sample that, as a whole, favours compounds with a hit. Of some 79,000 tested, about 15% had one in any assay. Unmarked numbers belong to inactive results. The source made the active and inactive calls. Cut-off read from the data, not from the text of the source: active = growth inhibition above about 70%; inactive = the rest.

As to `Cc1ccc(NC(=O)CCCC(=O)C(C#N)c2ccccc2C)cc1C` (stereo not given), the growth inhibition in experiment [1] (setting [7]) was -5%; in experiment [1] (setting [8]), 7%; in experiment [1] (at 50.0 µM), -17.3%; in experiment [2] (setting [7]), -2%; in experiment [2] (setting [8]), 3%; in experiment [2] (at 50.0 µM), 11.4%. Besides, the growth inhibition in experiment [3] (setting [7]) was -5%; in experiment [3] (setting [8]), -19%; in experiment [3] (at 50.0 µM), 10.6%; in experiment [4] (setting [7]) it was -8%; in experiment [4] (setting [8]), -5%; in experiment [4] (at 50.0 µM) it was -19.1%. For the same molecule, the growth inhibition in experiment [5] (setting [7]) was -1%; in experiment [5] (setting [8]), 2%; in experiment [5] (at 50.0 µM) it was 5.75%; in experiment [6] (setting [7]), 1%; in experiment [6] (setting [8]) it was -4%; in experiment [6] (at 50.0 µM), 12.1%.

Take `N#CC1C(=O)NC(=O)C(C#N)C1c1c(Cl)cccc1Cl` (stereo not given): the growth inhibition in experiment [1] (setting [7]) was 5%; in experiment [1] (setting [8]), 72% (active); in experiment [1] (at 50.0 µM), 96.2% (active); in experiment [2] (setting [7]) it was 1%; in experiment [2] (setting [8]) it was 55%; in experiment [2] (at 50.0 µM), 92.5% (active). In addition, the growth inhibition was 4% in experiment [3] (setting [7]); 91% (active) in experiment [3] (setting [8]); 94% (active) in experiment [3] (at 50.0 µM); 8% in experiment [4] (setting [7]); 28% in experiment [4] (setting [8]); 48.1% in experiment [4] (at 50.0 µM). The growth inhibition in experiment [5] (setting [7]) is -7%; in experiment [5] (setting [8]), 74% (active); in experiment [5] (at 50.0 µM), 91% (active); in experiment [6] (setting [7]) it was 1%; in experiment [6] (setting [8]) it was 93% (active); in experiment [6] (at 50.0 µM), 94.7% (active).

In the case of `O=c1c2cc(Cl)ccc2[nH]c2cc(O)cc(O)c12`, the growth inhibition in experiment [1] (setting [7]) is -18%; in experiment [1] (setting [8]), 25%; in experiment [1] (at 50.0 µM) it was 70.5% (active); in experiment [2] (setting [7]) it was -43%; in experiment [2] (setting [8]) it was 3%; in experiment [2] (at 50.0 µM) it was -12.4%. Besides, the growth inhibition in experiment [3] (setting [7]) was -9%; in experiment [3] (setting [8]) it was 11%; in experiment [3] (at 50.0 µM), 21.5%; in experiment [4] (setting [7]) it was -15%; in experiment [4] (setting [8]), 16%; in experiment [4] (at 50.0 µM), 11.9%. In addition, the growth inhibition is -13% in experiment [5] (setting [7]); 39% in experiment [5] (setting [8]); 15.1% in experiment [5] (at 50.0 µM); -20% in experiment [6] (setting [7]); 45% in experiment [6] (setting [8]); 15.9% in experiment [6] (at 50.0 µM).

With `COc1ccc(Cc2ccc3c(C)cc(Cl)nc3c2)cc1`, the growth inhibition in experiment [1] (setting [7]) was 1%; in experiment [1] (setting [8]), 74% (active); in experiment [1] (at 50.0 µM) it was 77% (active); in experiment [2] (setting [7]), -8%; in experiment [2] (setting [8]), 87% (active); in experiment [2] (at 50.0 µM), 67.8%. Also, the growth inhibition in experiment [3] (setting [7]) is -5%; in experiment [3] (setting [8]), 96% (active); in experiment [3] (at 50.0 µM), 87% (active); in experiment [4] (setting [7]), 1%; in experiment [4] (setting [8]), 29%; in experiment [4] (at 50.0 µM) it was 31.6%. The growth inhibition in experiment [5] (setting [7]) is 10%; in experiment [5] (setting [8]), 78% (active); in experiment [5] (at 50.0 µM), 89% (active); in experiment [6] (setting [7]), 0%; in experiment [6] (setting [8]), 93% (active); in experiment [6] (at 50.0 µM), 86.3% (active).

Regarding `CC(=O)NNc1ccc(Cl)cc1[N+](=O)[O-]`, the growth inhibition in experiment [1] (setting [7]) was 18%; in experiment [1] (setting [8]), 30%; in experiment [1] (at 50.0 µM) it was 51%; in experiment [2] (setting [7]) it was -5%; in experiment [2] (setting [8]), 26%; in experiment [2] (at 50.0 µM) it was 25.3%. The growth inhibition in experiment [3] (setting [7]) is -6%; in experiment [3] (setting [8]) it was 20%; in experiment [3] (at 50.0 µM), 12.1%; in experiment [4] (setting [7]) it was 5%; in experiment [4] (setting [8]), 4%; in experiment [4] (at 50.0 µM) it was 44.1%. Moreover, the growth inhibition is 3% in experiment [5] (setting [7]); 19% in experiment [5] (setting [8]); 77.3% (active) in experiment [5] (at 50.0 µM); 28% in experiment [6] (setting [7]); 69% in experiment [6] (setting [8]); 91% (active) in experiment [6] (at 50.0 µM).

`Cc1[nH]nc(C(=O)N/N=C/c2ccccc2Cl)c1N=NN(C)C`: the growth inhibition in experiment [1] (setting [7]) was 41%; in experiment [1] (setting [8]), 91% (active); in experiment [1] (at 50.0 µM) it was 92.5% (active); in experiment [2] (setting [7]), 50%; in experiment [2] (setting [8]), 93% (active); in experiment [2] (at 50.0 µM) it was 92.4% (active). Further, the growth inhibition was 33% in experiment [3] (setting [7]); 94% (active) in experiment [3] (setting [8]); 91.9% (active) in experiment [3] (at 50.0 µM); 5% in experiment [4] (setting [7]); 93% (active) in experiment [4] (setting [8]); 93.7% (active) in experiment [4] (at 50.0 µM). Also, the growth inhibition in experiment [5] (setting [7]) was 12%; in experiment [5] (setting [8]), 88% (active); in experiment [5] (at 50.0 µM) it was 89.7% (active); in experiment [6] (setting [7]) it was 72% (active); in experiment [6] (setting [8]), 94% (active); in experiment [6] (at 50.0 µM), 95.3% (active).

As to `CN(C)C(=S)/N=c1\ssc(=S)n1-c1ccccc1`, the growth inhibition in experiment [1] (setting [7]) is 17%; in experiment [1] (setting [8]), 100% (active); in experiment [1] (at 50.0 µM), -13.9%; in experiment [2] (setting [7]), 39%; in experiment [2] (setting [8]), 99% (active); in experiment [2] (at 50.0 µM) it was -8.8%. For the same molecule, the growth inhibition in experiment [3] (setting [7]) is 50%; in experiment [3] (setting [8]), 100% (active); in experiment [3] (at 50.0 µM), -13.1%; in experiment [4] (setting [7]), 38%; in experiment [4] (setting [8]) it was 99% (active); in experiment [4] (at 50.0 µM) it was -17.1%. For the same molecule, the growth inhibition in experiment [5] (setting [7]) is 46%; in experiment [5] (setting [8]), 100% (active); in experiment [5] (at 50.0 µM), -2.45%; in experiment [6] (setting [7]), 23%; in experiment [6] (setting [8]) it was 99% (active); in experiment [6] (at 50.0 µM), 20.7%.

For the molecule `CCOC(=O)Cc1csc2[n+]1C(=O)/C(=C\c1cccc(Cl)c1Cl)S2`, the growth inhibition in experiment [1] (setting [7]) is 11%; in experiment [1] (setting [8]), 20%; in experiment [1] (at 50.0 µM) it was 69.4%; in experiment [2] (setting [7]) it was 0%; in experiment [2] (setting [8]), 28%; in experiment [2] (at 50.0 µM), 60%. Further, the growth inhibition in experiment [3] (setting [7]) was 1%; in experiment [3] (setting [8]), 52%; in experiment [3] (at 50.0 µM), 83.4% (active); in experiment [4] (setting [7]) it was -11%; in experiment [4] (setting [8]), 32%; in experiment [4] (at 50.0 µM) it was 31.8%. The growth inhibition was -32% in experiment [5] (setting [7]); 52% in experiment [5] (setting [8]); 75.8% (active) in experiment [5] (at 50.0 µM); 14% in experiment [6] (setting [7]); 29% in experiment [6] (setting [8]); 72.5% (active) in experiment [6] (at 50.0 µM).

For `O=S1(=O)CCc2ccccc2C(Br)C1Br` (stereo not given), the growth inhibition is 13% in experiment [1] (setting [7]); 98% (active) in experiment [1] (setting [8]); 100% (active) in experiment [1] (at 50.0 µM); 7% in experiment [2] (setting [7]); 99% (active) in experiment [2] (setting [8]); 99.6% (active) in experiment [2] (at 50.0 µM). Also, the growth inhibition in experiment [3] (setting [7]) is 15%; in experiment [3] (setting [8]), 12%; in experiment [3] (at 50.0 µM), 99.5% (active); in experiment [4] (setting [7]), 17%; in experiment [4] (setting [8]), 99% (active); in experiment [4] (at 50.0 µM), 98.3% (active). Besides, the growth inhibition is -6% in experiment [5] (setting [7]); 99% (active) in experiment [5] (setting [8]); 98.2% (active) in experiment [5] (at 50.0 µM); 10% in experiment [6] (setting [7]); 99% (active) in experiment [6] (setting [8]); 99.3% (active) in experiment [6] (at 50.0 µM).

Consider `Nc1c(Cl)nc(C(F)(F)F)nc1NCc1ccccc1`, for which the growth inhibition was 60% in experiment [1] (setting [7]); 99% (active) in experiment [1] (setting [8]); 39.7% in experiment [1] (at 50.0 µM); 99% (active) in experiment [2] (setting [7]); 99% (active) in experiment [2] (setting [8]); 8.25% in experiment [2] (at 50.0 µM). The growth inhibition was 97% (active) in experiment [3] (setting [7]); 99% (active) in experiment [3] (setting [8]); 1.45% in experiment [3] (at 50.0 µM); 99% (active) in experiment [4] (setting [7]); 99% (active) in experiment [4] (setting [8]); -48.1% in experiment [4] (at 50.0 µM). Moreover, the growth inhibition is 99% (active) in experiment [5] (setting [7]); 99% (active) in experiment [5] (setting [8]); 23.7% in experiment [5] (at 50.0 µM); 91% (active) in experiment [6] (setting [7]); 99% (active) in experiment [6] (setting [8]); 5.35% in experiment [6] (at 50.0 µM).
